The values that follow come from PubChem BioAssay AID431 (Sanford-Burnham Center for Chemical Genomics, 2006).

Each structure is given as a SMILES string. Among all 63,000 compounds or so, about 1,100 (1.7%) were called active. This excerpt belongs to a sample that is enriched for actives. Potency and affinity values are given separately. A number with no mark means an inactive call.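 The calls were made as follows: active = compounds whose percent cytotoxicity in the single-dose primary screen, scaled between solvent and toxic-drug controls, exceeds 50; inactive = the rest.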

This assay can be described thus: cytotoxicity in KRAS-transformed pancreatic duct cells, primary screen, cell-based, fluorescence, HTS (AID 431).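 Also: 0% = DMSO solvent wells and 100% = doxorubicin-treated wells.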 The following applies: HPDE-C7K KRASV12 cells, Alamar Blue viability, 48 h; at 10 µM; hits give high values. In general terms: Resazurin is reduced to fluorescent resorufin, in cell work by metabolically active cells.
Consider `C=CCn1cnc2c(c1=O)c1nc3ccccc3nc1n2/N=C/c1cccc(OC)c1OC`, for which the cytotoxicity is 59.6% (active).

Consider `Cc1ccc(NC(=O)CC(O)(C(F)(F)F)C(F)(F)F)c(Br)c1`, for which the cytotoxicity is -6.8%.

In the case of `Cc1ccc(-c2nnn(CC(=O)N(Cc3cccs3)C(C(=O)NC(C)(C)C)c3ccc(C)o3)n2)o1` (centres undefined), the cytotoxicity is 21.3%.

For `CCOC(=O)c1[nH]c(C)c(C(=O)Nc2ccccc2F)c1C`, the cytotoxicity was 37.9%.

Regarding `Cc1cc(C(=O)Nc2sc3c(c2C#N)CCC3)no1`, the cytotoxicity was 36.4%.

Consider `CC(C)(C#N)Nn1cnnc1`, for which the cytotoxicity was -13.8%.

With `Cc1ccc(Cn2c(-n3nc(C)cc3C)nc3c2c(=O)[nH]c(=O)n3C)cc1`, the cytotoxicity was 5%.

`N#Cc1c(NC(=O)Cn2c(=O)oc3ccccc32)oc(-c2ccccc2)c1-c1ccccc1`: the cytotoxicity is 52% (active).

On to `CCCCC(=O)Nc1ccc2c(c1)nc1n2CCOC1`, for which the cytotoxicity was -4.8%.

As to `Cc1occc1-c1nc(-c2ccncc2)no1`, the cytotoxicity is -13.6%.

As to `CCn1c(SCC(=O)Nc2nc(-c3ccccc3)cs2)nnc1-c1ccccc1`, the cytotoxicity was 23.1%.

On to `CC(NS(=O)(=O)c1ccc(F)cc1)C(c1cccs1)N1CCN(C)CC1` (centres undefined), for which the cytotoxicity is -12.3%.

For `COc1ccc(NC(=O)CNCCC2=CCCCC2)cc1`, the cytotoxicity is -7.1%.

Turning to `CCCCNC(=O)C(C#N)c1nc2ccccc2nc1N1CCCC1` (centres undefined), the cytotoxicity is -16.3%.

Consider `Clc1ccc(SCCn2ccnc2)cc1`, for which the cytotoxicity is -7.6%.

`C=CCNc1nc(-c2cccc(OC)c2O)nc2ccccc12`: the cytotoxicity was -8.3%.

Take `Cc1csc(SCc2c(C(=O)O)oc3ccccc23)n1`: the cytotoxicity was -0.8%.

With `CCOC(=O)c1ccc2nc(NC(=O)C(C)C)sc2c1`, the cytotoxicity is 6.2%.

On to `O=C(CCSc1nc(-c2ccco2)cc(C(F)(F)F)n1)NCC1CCCO1` (centres undefined), for which the cytotoxicity is 3.2%.

Turning to `CCOC(=O)c1[nH]c2c(c1C)C(=O)CC(c1ccc(OCC)c(OC)c1)C2` (centres undefined), the cytotoxicity is -1.2%.

Take `CCC(=O)Nc1cc(-c2nn(C)c(=O)c3ccccc23)ccc1N1CCCCC1`: the cytotoxicity was 2%.

As for `COc1cccc(C(=O)Nc2ccc(-c3nc4ccccc4o3)c(O)c2)c1`, the cytotoxicity was 24.7%.

As for `O=S(=O)(Nc1ccc(S(=O)(=O)N2CCOCC2)cc1)c1ccccc1`, the cytotoxicity was 7.6%.

Turning to `O=C(O)C1C2C=CC3(CN(Cc4ccccn4)C(=O)C13)O2` (centres undefined), the cytotoxicity is 76.1% (active).

For the molecule `Cc1cc(NCCCN)nc(-c2ccccc2O)n1`, the cytotoxicity was 22.2%.

For the molecule `CCOC(=O)c1sc(NCCNc2nc(C)c(C(=O)OCC)s2)nc1C`, the cytotoxicity is 1%.

Consider `c1cn2cc(-c3ccc4c(c3)OCO4)nc2s1`, for which the cytotoxicity is 15.3%.

Take `O=C1NCC2=C1C(c1ccc(Br)cc1)Nc1ccccc1N2` (centres undefined): the cytotoxicity is -0.1%.

Take `C=CCn1c(SCC(=O)Nc2cc3oc4ccccc4c3cc2OC)nnc1-c1cnccn1`: the cytotoxicity is 50.9% (active).

Regarding `O=c1[nH]c2cc3c(cc2cc1CN(CCc1ccccc1)Cc1nnnn1C1CCCC1)OCCO3`, the cytotoxicity was -11.1%.

On to `CCOC(=O)C1CCN(C(=O)CCn2c(=O)[nH]c3ccccc3c2=O)CC1`, for which the cytotoxicity was -4.8%.

Turning to `Cc1noc(C)c1COC(=O)CCc1nc2ccccc2s1`, the cytotoxicity is -2.7%.

Take `O=C(NCc1nc2ncc(Br)cc2[nH]1)c1ccccc1`: the cytotoxicity is -7.6%.

Take `COc1ccc(OCC(O)Cn2c(=N)n(Cc3ccccc3)c3ccccc32)cc1` (centres undefined): the cytotoxicity is 22.1%.

As to `COc1ccc(Cl)cc1CN1CCN(c2nc(C)cc(C)c2C#N)CC1`, the cytotoxicity was 22.3%.

`CCN1CCc2c(C#N)c(N3CCOCC3)nc(NCc3ccccc3)c2C1`: the cytotoxicity was -1.3%.

`CC(=O)N1CC2(C)CN(C(C)=O)CC(C)(C1)C2O` (centres undefined): the cytotoxicity is 1.7%.

For the molecule `O=C1C(=O)N(Cc2ccco2)C(c2cccc(Cl)c2)/C1=C(\O)c1ccc2c(c1)OCCO2` (centres undefined), the cytotoxicity is 2.2%.

Consider `CCC(C)(C)n1nnnc1C(c1cc2ccc(C)cc2[nH]c1=O)N(Cc1cccnc1)Cc1ccco1` (centres undefined), for which the cytotoxicity was 14.1%.

Turning to `Cc1ccc(Nc2nc(N)nc(CN3CCN(Cc4ccc5c(c4)OCO5)CC3)n2)c(C)c1`, the cytotoxicity is -5.2%.

With `O=S(=O)(Nc1ccc(-c2nc3ccccc3o2)cc1)c1ccccc1`, the cytotoxicity is 52% (active).

As to `CCOC(=O)c1ccc(NC(=O)CSc2nnc(-c3cccs3)n2CC)cc1`, the cytotoxicity is 0.1%.

Regarding `CCOc1ccccc1N1CCN(c2nc3ccccc3nc2C(C#N)C(=O)OC)CC1` (centres undefined), the cytotoxicity was 50.6% (active).

In the case of `O=C(Nc1ccc2ccccc2c1)c1cccnc1`, the cytotoxicity was 0.5%.

For the molecule `CCc1cn([C@H]2C[C@H](O)[C@@H](CO)O2)c(=O)[nH]c1=O`, the cytotoxicity is -1.3%.

`COc1ccc(-c2[nH]ncc2Oc2ccccc2OC)c(O)c1`: the cytotoxicity is 42.5%.

As for `O=C1CC(c2cccs2)c2cc3c(cc2N1)OCCO3` (centres undefined), the cytotoxicity was 2.9%.

As to `C/C=C/COC(=O)c1[nH]c2c(c1C)C(=O)CC(c1ccc(N(C)C)cc1)C2` (centres undefined), the cytotoxicity is 10.6%.

In the case of `COc1cc(C2C(C(C)=O)=C(O)C(=O)N2CCc2ccc(OC)c(OC)c2)ccc1O` (centres undefined), the cytotoxicity was 1.7%.

As for `Cc1nn2c(N3CCOCC3)c3c(nc2c1-c1ccccc1)CCCC3`, the cytotoxicity was 8.5%.

`OC(CN1CCN(c2cccc(C(F)(F)F)c2)CC1)c1c[nH]c2ccccc12` (centres undefined): the cytotoxicity was 30.5%.

Turning to `CCn1c2ccccc2c2cc(NC(=O)N3CCOCC3)ccc21`, the cytotoxicity was -7.1%.

Regarding `COc1ccc(C)cc1N(CC(=O)NC1CCCC1)C(=O)CCC(=O)Nc1cc(C)on1`, the cytotoxicity was -5.7%.

Consider `CCOC(=O)CC(=O)Nc1nnc(CC(C)C)s1`, for which the cytotoxicity is -10.3%.

Consider `Cc1nc(C)c(-c2csc(NCc3ccco3)n2)s1`, for which the cytotoxicity is -14.9%.

As for `Nc1nc(-c2ccccc2)cc(C(F)(F)F)n1`, the cytotoxicity is -1.4%.

As to `CCc1nnc(NC(=O)CSc2nc3c(cc2C#N)CCCC3)s1`, the cytotoxicity was 8.4%.

Consider `Cc1cccc2cc(C#N)c(SCC(=O)N3CC(=O)Nc4ccccc43)nc12`, for which the cytotoxicity is 65% (active).

For `CCn1c(=N)n(CC(O)c2ccco2)c2ccccc21` (centres undefined), the cytotoxicity was -9.8%.

As to `COc1cc(NC(=O)c2ccccc2)c(OC)cc1NC(C)=O`, the cytotoxicity was -2.1%.

As to `COc1cc2c(=O)n(Cc3ccco3)c(=O)n(CC(=O)c3cccc(Br)c3)c2cc1OC`, the cytotoxicity was 50% (active).

Take `C/C(N)=C(/C#N)C(=O)CSc1nc2cc(Cl)ccc2s1`: the cytotoxicity was 12%.

`COc1cc2nc(-c3cccs3)oc(=O)c2cc1OC`: the cytotoxicity is 9.6%.

As for `Cc1[nH]c2ccccc2c1NC(=O)CN1CCN(c2cccc(C(F)(F)F)c2)CC1`, the cytotoxicity was 70% (active).

In the case of `Cc1ccc2nc(N3CCN(C(=O)c4cccs4)CC3)c(C#N)cc2c1`, the cytotoxicity is 2%.

In the case of `CC(C)(C)c1cc(C(=S)N2CCN(CCO)CC2)cc(C(C)(C)C)c1O`, the cytotoxicity is -13.9%.

Turning to `O=C1C(=O)N(CCOCCO)C(c2ccccn2)/C1=C(\O)c1ccccc1` (centres undefined), the cytotoxicity is -29.5%.

Regarding `CCCCCc1c(C)nc(Nc2nc(C)c3cc(OC)ccc3n2)[nH]c1=O`, the cytotoxicity is 9.7%.

`COc1ccc(S(=O)(=O)Cc2ccc(C(=O)NCCCN(C)c3ccccc3)o2)cc1`: the cytotoxicity is 2.5%.

For the molecule `COc1cc(C2NC(=O)c3ccccc3O2)cc(OC)c1OC` (centres undefined), the cytotoxicity was -13.8%.

On to `CCOC(=O)C1=C(N)n2c(s/c(=C\c3cccnc3)c2=O)=C(C(=O)OC)C1c1cccnc1` (centres undefined), for which the cytotoxicity is -15.5%.

On to `O=C(c1ccco1)[C@@H]1[C@@H]2C(=O)N(c3ccc(F)cc3)C(=O)[C@@H]2C2c3ccccc3C=CN21` (some centres undefined), for which the cytotoxicity was 6.6%.

Regarding `Nc1c(S(=O)(=O)c2cccc(Cl)c2)c2nc3ccccc3nc2n1/N=C/c1ccc(O)c(O)c1`, the cytotoxicity was 126% (active).

For the molecule `COC(=O)c1ccc(S(=O)(=O)N2C3CCC2CC(NC(=O)NC2CCCCC2)C3)cc1` (centres undefined), the cytotoxicity is -5.3%.

On to `COc1cc(OC)cc(C(=O)Nc2ncc3c(n2)CC(C)CC3=O)c1` (centres undefined), for which the cytotoxicity was 18.9%.

On to `O=C(Nc1sccc1C(=O)N1CCOCC1)c1cccnc1`, for which the cytotoxicity is 10.9%.

Regarding `CCc1nc(SCC(=O)Nc2cc(C)on2)n[nH]1`, the cytotoxicity was -9.6%.

`COc1ccc(NC(=O)C2CCN(S(=O)(=O)c3ccc(C)cc3)CC2)cc1OC`: the cytotoxicity was -26.5%.

Consider `COc1ccc2[nH]c(=O)c(CN(Cc3ccco3)C(=O)c3ccccc3)cc2c1`, for which the cytotoxicity is -1.9%.

For `CCn1cc(C(=O)NCCCN(C)C)c(=O)c2cc(F)c(N3CCN(C)CC3)cc21`, the cytotoxicity is -0.3%.

With `COc1ccc(C2C(C(C)=O)=C(C)N=c3s/c(=C/c4ccc5c(c4)OCO5)c(=O)n32)cc1` (centres undefined), the cytotoxicity is -10.1%.

For `CCOc1ccc(-c2cc(C(=O)N3CCN(c4ccccn4)CC3)c3ccccc3n2)cc1`, the cytotoxicity was 53% (active).

Regarding `CCCc1nnc(NC(=O)c2c(O)c3cccc4c3n(c2=O)CCC4)s1`, the cytotoxicity is 7.3%.

Take `Cc1ccc(-c2cc(-c3ccccc3Cl)c(C#N)c(N)n2)o1`: the cytotoxicity was 20.7%.

As to `O=C(CSc1nc2sc3c(c2c(=O)n1-c1ccccc1)CCCC3)NCc1ccco1`, the cytotoxicity is 71.9% (active).

`Cc1cc(C)n(S(=O)(=O)Cc2ccccc2)n1`: the cytotoxicity is -3.7%.

Consider `CCCn1c(=O)c(C(=O)Nc2nnc(CC)s2)c(O)c2ccccc21`, for which the cytotoxicity is 14.3%.

For `c1ccc(CSc2nnc(-c3cccs3)n2Cc2ccco2)cc1`, the cytotoxicity was -21.5%.

As for `OC1(c2cccc(C(F)(F)F)c2)CCN(c2ncnc3c2[nH]c2ccccc23)CC1`, the cytotoxicity was 124% (active).

As to `CCOc1ccc(C)cc1S(=O)(=O)N1CCCCC1`, the cytotoxicity is 7.7%.

For the molecule `Cc1nnc(C)n1/N=C/c1cc(Br)ccc1O`, the cytotoxicity was -18.8%.

Regarding `COc1ccc(NC(=O)CSC2=C(C#N)C(c3ccco3)C3=C(CCCC3=O)N2)c(OC)c1` (centres undefined), the cytotoxicity is -2.7%.

As for `Cc1occc1-c1nnc(SCC(=O)N2CCCc3ccccc32)n1Cc1ccco1`, the cytotoxicity was -3.2%.

Regarding `CCOC(=O)c1[nH]c2ccc(OCC)cc2c1NC(=O)CN1CCN(c2ccccn2)CC1`, the cytotoxicity is 0.9%.
